Test results published in PubChem BioAssay (NCATS).
Records with an inconclusive call do not appear. The call rests on the fitted dose curve; in most records, active means well fitted curve in either direction with a large enough effect (not every such curve was filed as active); inconclusive means small, poorly fitted or top-dose-only effect, or another doubt; inactive means flat fitted curve, though single readings scatter.

assay: AP1 Signaling Pathway (AID 357); conditions: ME-180 (cervical carcinoma) AP-1-bla reporter, EGF-induced, beta-lactamase ratio, 5 h; at 17.2 µM (top of the series) unless noted;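 further: ME-180 reporter cells stimulated with EGF at its EC50 level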
Procedure, shortened: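 Read-out was the 460nm/530nm emission ratio (excitation 405nm) after CCF4 loading for 2.5 hours at room temperature. Cells carried an AP-1-driven beta-lactamase reporter, were stimulated with EC50 EGF plus compound for 5 hours, and AC50 values came from titrations.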
On the % scale 0 is the no-effect control and ±100 the full control effect.

Activity change, negative = inhibition, inactive:
COCCN(C(=O)Nc1ccccc1)c1ccccc1C -9.46%, Oc1ccc2ccccc2c1/C=N/n1cnnc1 -5.14%, Cn1c(=O)c2c(nc(NCC(O)CO)n2CCc2ccccc2)n(C)c1=O (stereo not given) 8.87%, CC1=C(C(=O)Nc2ccccc2)C(c2ccncc2)C(C#N)=C(SCC(=O)NC(C)C)N1 (stereo not given) -5.76%, C=C(C)C1Cc2c(C)nn(-c3nc(C)cc(C)n3)c2C1 (stereo not given) -4.28%, Cc1[nH]nc2c1C(CCc1ccccc1)C(C#N)=C(N)O2 (stereo not given) -6.35%, COCCN(CCOC)C(=O)C12CCC(C)(C(=O)C1)C2(C)C (stereo not given) 9.52%, COc1ccc(C2CC(=O)C(C=NCCN3CCOCC3)=C(O)C2)cc1 (stereo not given) 18.9%, CN1CCN(c2nc(C(N)=O)cc(-c3ccccc3)n2)CC1 -1.1%, COc1cccc(COc2nc3c(c(=O)n(C)c(=O)n3C)n2C)c1 -9.75%, COc1ccccc1N(O)C1CC(=O)N(c2ccc(F)cc2)C1=O (stereo not given) -0.204%, O=C(Nc1ccccc1)c1cc(N2CCOCC2)nc2ccccc12 2.4%, COc1ccc(Cn2c(O)cc(=O)[nH]c2=O)cc1 27.1%, COC(=O)C(NC(=O)c1ccco1)(Nc1ccc(Br)cn1)C(F)(F)F (stereo not given) -10.6%, CC(=O)Nc1ccc(Oc2ccc3nc(C)[nH]c3c2)cc1 -4.84%, CC(C)C(C(=O)Nc1ncn[nH]1)N1C(=O)c2ccccc2C1=O (stereo not given) 21.4%, O=C(NCCOCCOCCNC(=O)c1cccnc1)c1cccnc1 -1.69%, CCCOc1ccc(/C(O)=C2/C(=O)C(=O)N(CCCn3ccnc3)C2c2cccs2)cc1 (stereo not given) -14.1%, O=C(c1nsnc1-c1ccccc1O)N1CCCCC1 12.2%, CC(=O)Nc1ccc(NCC(O)COc2ccccc2)cc1 (stereo not given) -3%, CC1CCc2cc(F)cc3c(O)c(C(=O)Nc4cnccn4)c(=O)n1c23 (stereo not given) -8.92%, O=C(c1ccccc1)n1c(=S)nc2ccccn21 4.19%, Cc1cc(=O)oc(C)c1C(=O)NC12CC3CC(CC(C3)C1)C2 -5.66%, S=C(N=Nc1ccccc1)NNc1ccccc1 7.8%, COc1ccc(C(=O)N2CCC(N3CCN(c4ccccc4)CC3)CC2)cc1OC 11.1%, CC(=O)c1cccc(N=C2NC(=O)C(CO)(CO)S2)c1 3.54%, COc1cccc(NC(=O)CSC2=C(C#N)C(c3ccco3)C3=C(CCCC3=O)N2)c1 (stereo not given) -18.7%, CCCCCOC(=O)C(C)c1c(C)[nH]c(=S)[nH]c1=O (stereo not given) 7.28%, Cn1c(O)c(C=Nc2ccc(Cc3ccncc3)cc2)c(=O)n(C)c1=O -2.77%, CN=C1c2cc3c(Br)c(OC)ccc3n2CCN1C 4.49%, CN(C)S(=O)(=O)Nc1ccc(NS(=O)(=O)N(C)C)c(S(=O)(=O)c2ccccc2)c1 -9.87%, CCOC(=O)NC(Nc1cc(C)on1)(C(F)(F)F)C(F)(F)F 20.3%, CC1(C)Cc2c(c(-c3ccccc3)nc3[nH][nH]c(=O)c23)CO1 -1.59%, CCCCc1nc(N2CCOCC2)c(C#N)c2c1CCCC2 -10.8%, c1ccc(-c2nnc3sc(Cc4cccs4)nn23)cc1 -13.7%, COC(=O)c1cc(Br)c(=O)n(-c2nccs2)c1 1.9%, COc1ccc(N2C(=O)C3C(C2=O)C2C=CC3C23CC3)c(OC)c1 (stereo not given) 16.2%, CCCOc1cccc(C2C(C(=O)c3ccc(C)o3)=C(O)C(=O)N2CCCN(C)C)c1 (stereo not given) -10.8%, O=C(NCCO)c1cccc2c1C(=O)c1ccccc1-2 9.17%, Cn1c(OCc2ccc3c(c2)OCO3)nc2c1c(=O)n(Cc1cccc(Cl)c1)c(=O)n2C -15.5%

assay: NFAT Signaling Pathway (AID 444); conditions: Jurkat NFAT-bla M1, carbachol, beta-lactamase ratio, 5 h; at 17.2 µM (top of the series) unless noted;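 further: carbachol stimulus at about its EC50 of 1 µM final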
Procedure, shortened: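 Jurkat cells carrying an NFAT-driven β-lactamase reporter and co-transfected muscarinic M1 receptor were treated with compound plus carbachol (1 uM final, an EC50 level) for 5 h at 37 °C. CCF4 loading followed for 1 h at RT; 460/530 nm ratio gave %activity.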

Activity change, negative = inhibition, inactive:
COCCN(C(=O)Nc1ccccc1)c1ccccc1C -0.712%, Oc1ccc2ccccc2c1/C=N/n1cnnc1 6.11%, Cn1c(=O)c2c(nc(NCC(O)CO)n2CCc2ccccc2)n(C)c1=O (stereo not given) -3.8%, CC1=C(C(=O)Nc2ccccc2)C(c2ccncc2)C(C#N)=C(SCC(=O)NC(C)C)N1 (stereo not given) 1.05%, C=C(C)C1Cc2c(C)nn(-c3nc(C)cc(C)n3)c2C1 (stereo not given) 10.4%, Cc1[nH]nc2c1C(CCc1ccccc1)C(C#N)=C(N)O2 (stereo not given) 10.3%, COCCN(CCOC)C(=O)C12CCC(C)(C(=O)C1)C2(C)C (stereo not given) 8.02%, COc1ccc(C2CC(=O)C(C=NCCN3CCOCC3)=C(O)C2)cc1 (stereo not given) -9.07%, CN1CCN(c2nc(C(N)=O)cc(-c3ccccc3)n2)CC1 -3.4%, COc1cccc(COc2nc3c(c(=O)n(C)c(=O)n3C)n2C)c1 12.8%, COc1ccccc1N(O)C1CC(=O)N(c2ccc(F)cc2)C1=O (stereo not given) -3.85%, O=C(Nc1ccccc1)c1cc(N2CCOCC2)nc2ccccc12 13.1%, COc1ccc(Cn2c(O)cc(=O)[nH]c2=O)cc1 -0.64%, COC(=O)C(NC(=O)c1ccco1)(Nc1ccc(Br)cn1)C(F)(F)F (stereo not given) -10.8%, CC(=O)Nc1ccc(Oc2ccc3nc(C)[nH]c3c2)cc1 0.827%, CC(C)C(C(=O)Nc1ncn[nH]1)N1C(=O)c2ccccc2C1=O (stereo not given) -9.04%, O=C(NCCOCCOCCNC(=O)c1cccnc1)c1cccnc1 -1.99%, CCCOc1ccc(/C(O)=C2/C(=O)C(=O)N(CCCn3ccnc3)C2c2cccs2)cc1 (stereo not given) 2.88%, O=C(c1nsnc1-c1ccccc1O)N1CCCCC1 6.47%, CC(=O)Nc1ccc(NCC(O)COc2ccccc2)cc1 (stereo not given) -5.41%, CC1CCc2cc(F)cc3c(O)c(C(=O)Nc4cnccn4)c(=O)n1c23 (stereo not given) 19.5%, O=C(c1ccccc1)n1c(=S)nc2ccccn21 -14%, Cc1cc(=O)oc(C)c1C(=O)NC12CC3CC(CC(C3)C1)C2 1.02%, S=C(N=Nc1ccccc1)NNc1ccccc1 14%, COc1ccc(C(=O)N2CCC(N3CCN(c4ccccc4)CC3)CC2)cc1OC 20.4%, CC(=O)c1cccc(N=C2NC(=O)C(CO)(CO)S2)c1 -3.93%, COc1cccc(NC(=O)CSC2=C(C#N)C(c3ccco3)C3=C(CCCC3=O)N2)c1 (stereo not given) -16%, CCCCCOC(=O)C(C)c1c(C)[nH]c(=S)[nH]c1=O (stereo not given) 6.16%, Cn1c(O)c(C=Nc2ccc(Cc3ccncc3)cc2)c(=O)n(C)c1=O -10.1%, CN=C1c2cc3c(Br)c(OC)ccc3n2CCN1C -7.64%, CN(C)S(=O)(=O)Nc1ccc(NS(=O)(=O)N(C)C)c(S(=O)(=O)c2ccccc2)c1 -5.57%, CCOC(=O)NC(Nc1cc(C)on1)(C(F)(F)F)C(F)(F)F -2.55%, CC1(C)Cc2c(c(-c3ccccc3)nc3[nH][nH]c(=O)c23)CO1 -1.86%, CCCCc1nc(N2CCOCC2)c(C#N)c2c1CCCC2 -27.2%, c1ccc(-c2nnc3sc(Cc4cccs4)nn23)cc1 -18.2%, COC(=O)c1cc(Br)c(=O)n(-c2nccs2)c1 -2.48%, COc1ccc(N2C(=O)C3C(C2=O)C2C=CC3C23CC3)c(OC)c1 (stereo not given) 5.04%, CCCOc1cccc(C2C(C(=O)c3ccc(C)o3)=C(O)C(=O)N2CCCN(C)C)c1 (stereo not given) 10.1%, O=C(NCCO)c1cccc2c1C(=O)c1ccccc1-2 2.44%, Cn1c(OCc2ccc3c(c2)OCO3)nc2c1c(=O)n(Cc1cccc(Cl)c1)c(=O)n2C 1.55%
